A short description of assay [1]: compounds binding Alexa647 anti-His antibody – biochemical, small-molecule microarray, 635 nm fluorescence, artefact control for SMM control protein annotation, primary screen (AID 1128).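 Also: score merges feature fluorescence with signal-to-noise for each printed compound spot.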 Conditions: higher = more signal.
Assay [2] relates to Human papillomavirus type 1a E7 protein (residues 1-88). The assay can be described thus: HPV1a E7 small-molecule binders, primary screen, biochemical, small-molecule microarray, residues 1-88, 635 nm (AID 1129). To be noted: small-molecule microarray binding, fluorescence 635 nm; higher = more signal.
In assay [3] the target is Focal adhesion kinase 1 (Homo sapiens) (UniProt Q05397). As to the kind of experiment: PTK2 protein binding on printed compound slides – biochemical, small-molecule microarray, 635/667 nm fluorescence, BSA, DTT, primary screen (AID 1130).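 Also: composite of spot emission at 667 nm and signal to noise over triplicate slides.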 Conditions: 635 nm fluorescence, higher = more signal.
Assay [4] concerns Fibrinogen (Alexa647-labelled). The assay can be described thus: Alexa647-fibrinogen binding to printed small molecules – biochemical, small-molecule microarray, 635/667 nm fluorescence, artefact control for SMM control-protein annotation, profiling panel (AID 1131).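 Also: z-score merges 667 nm fluorescence with per-spot signal-to-noise over triplicate slides.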 To be noted: fibrinogen-A647 binding fluorescence, higher = more signal.
The target of assay [5] is Follistatin (Homo sapiens) (UniProt P19883). As to the kind of experiment: FST protein binding to printed compounds – biochemical, small-molecule microarray, 635/667 nm fluorescence, primary screen (AID 1132). Conditions: 635 nm fluorescence, higher = more signal.
In assay [6] the target is Fibroblast growth factor 2 (Homo sapiens) (UniProt P09038). As to the kind of experiment: basic fibroblast growth factor binding to printed compounds – biochemical, small-molecule microarray, 635/667 nm fluorescence, primary screen (AID 1133). Conditions: FGF2, fluorescence 635/667, higher = more signal.
Assay [7] is described as follows: JC-1 mitochondrial potential readout, lung cancer cells – cell-based, A549, JC-1 fluorescence, basal, 24 h, 100 nL, profiling panel (AID 1138).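 Also: A549 lung adenocarcinoma cells under basal conditions with no added stimulus; test concentration not given here.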 Conditions: higher = more signal.
The next assay deals with Lefty1. As to the kind of experiment: Lefty1 protein binding to printed compounds – biochemical, small-molecule microarray, 635/667 nm fluorescence, primary screen (AID 1139). To be noted: fluorescence 635/667, higher = more signal.
The test system of assay [8] is wheat germ agglutinin (Triticum aestivum), Alexa647-labelled. As to the kind of experiment: Alexa647-WGA lectin binding to printed small molecules – biochemical, small-molecule microarray, 635/667 nm fluorescence, artefact control for SMM control-protein annotation, profiling panel (AID 1140).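 Also: score merges 667 nm feature emission with signal to noise over triplicate slides.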 Conditions: WGA-A647 binding, 635 nm fluorescence, higher = more signal.
The target in assay [9] is Luciferin 4-monooxygenase (Photinus pyralis) (UniProt P08659). The assay can be described thus: inhibition of purified Photinus pyralis luciferase – biochemical, luminescence, purified enzyme, 2006 set, primary screen (AID 1141).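 Also: cell-free assay with purified firefly luciferase at 100 ng per well in PBS; test concentration not given here.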 Conditions: purified firefly luciferase, SteadyGlo luminescence, 30 min; higher = more signal, called active from +8 up or from −8 down.
The subject of assay [10] is Wnt5a (protein binding on small-molecule microarray). As to the kind of experiment: small molecules binding Wnt5a protein – biophysical, small-molecule microarray, 635/667 nm fluorescence, primary screen (AID 1142).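 Also: fluorescence read at 667 nm with signal to noise per printed feature.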 Conditions: 635 nm fluorescence, higher = more signal.
Assay [11] is described as follows: ATP-based viability of Huh7 replicon cells – cell-based, CellTiter-Glo luminescence, basal, 48 h, cytotoxicity control for HCV replication inhibitor project, primary screen (AID 1143).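 Also: Huh7 hepatoma cells carrying a hepatitis C replication reporter with no stimulus; test concentration not given here.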 Conditions: higher = more signal, called active from +8 up or from −8 down.
The nature of assay [12]: Pseudomonas biofilm growth suppression – PAO1 strain, BacTiter-Glo luminescence, LB-PBS, primary screen (AID 1144). To be noted: P. aeruginosa PAO1 biofilm, 12 h, higher = more signal.
Assay [13] can be described thus: basal CRE-LacZ reporter activity in PC12 – cell-based, unstimulated, primary screen (AID 1145). To be noted: no forskolin, luminescence, 4.5 h, higher = more signal, called active from +8 up or from −8 down.
Assay [14] is described as follows: forskolin-driven CRE-LacZ activity in PC12 – cell-based, CRE-LacZ reporter, forskolin-stimulated, primary screen (AID 1146).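 Also: PC12 cells with 6xCRE LacZ reporter stimulated by forskolin 10 µM; beta-galactosidase reporter signal reflecting CREB driven transcription.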 Conditions: luminescence, 4.5 h, higher = more signal, called active from +8 up or from −8 down.
Assay [15] deals with Streptavidin (Streptomyces avidinii) (UniProt P22629). As to the kind of experiment: compounds binding control protein streptavidin – biophysical, small-molecule microarray, 635/667 nm fluorescence, artefact control for SMM compound annotation, primary screen (AID 1147).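 Also: signal reflects streptavidin binding to arrayed compounds as a control protein.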 Conditions: higher = more signal.
Assay [16] in a line: probe aInhba binding on compound microarray – biochemical, small-molecule microarray, 635/667 nm fluorescence, primary screen (AID 1148).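 Also: score merges 667nm spot fluorescence with signal-to-noise for antibody binding to printed compounds.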 Conditions: higher = more signal.
Assay [17] deals with Torsin-1A (Homo sapiens) (UniProt O14656). The assay can be described thus: TOR1A wild-type binding on microarray – cell lysate, small-molecule microarray, lysate, 635/667 nm, primary screen (AID 1149). To be noted: COS7 hTOR1A-WT lysate, 635 nm fluorescence, higher = more signal.
For assay [18] the target is unchanged. The assay can be described thus: torsin A mutant lysate binding on microarrays – cell lysate, small-molecule microarray, COS7 lysate, 635/667 nm fluorescence, primary screen (AID 1150).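 Also: score pools 667 nm emission and signal to noise measuring lysate protein binding.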 To be noted: COS7 hTOR1A mutant lysate, 635 nm fluorescence, higher = more signal.
For assay [19], the system named is Sonic hedgehog protein (Shh). The assay can be described thus: Sonic hedgehog microarray binding compounds – biochemical, small-molecule microarray, 635/667 nm fluorescence, primary screen (AID 1151).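 Also: Shh protein binding to compounds spotted on small-molecule microarray slides; score combines spot fluorescence intensity with signal-to-noise across triplicate slides.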 Conditions: 635 nm fluorescence, higher = more signal.

Each structure is given as a SMILES string. Values joined by “and” are separate entries in the source; they are usually repeats but may differ in a detail not shown here. Equal values may be shown once. More than one record can exist for a structure, and the calls need not agree. Active and inactive are the calls of the source. Unless noted, no rule for the calls is given here.

Sequence of Focal adhesion kinase 1 (Homo sapiens) (Q05397 whole entry, looked up): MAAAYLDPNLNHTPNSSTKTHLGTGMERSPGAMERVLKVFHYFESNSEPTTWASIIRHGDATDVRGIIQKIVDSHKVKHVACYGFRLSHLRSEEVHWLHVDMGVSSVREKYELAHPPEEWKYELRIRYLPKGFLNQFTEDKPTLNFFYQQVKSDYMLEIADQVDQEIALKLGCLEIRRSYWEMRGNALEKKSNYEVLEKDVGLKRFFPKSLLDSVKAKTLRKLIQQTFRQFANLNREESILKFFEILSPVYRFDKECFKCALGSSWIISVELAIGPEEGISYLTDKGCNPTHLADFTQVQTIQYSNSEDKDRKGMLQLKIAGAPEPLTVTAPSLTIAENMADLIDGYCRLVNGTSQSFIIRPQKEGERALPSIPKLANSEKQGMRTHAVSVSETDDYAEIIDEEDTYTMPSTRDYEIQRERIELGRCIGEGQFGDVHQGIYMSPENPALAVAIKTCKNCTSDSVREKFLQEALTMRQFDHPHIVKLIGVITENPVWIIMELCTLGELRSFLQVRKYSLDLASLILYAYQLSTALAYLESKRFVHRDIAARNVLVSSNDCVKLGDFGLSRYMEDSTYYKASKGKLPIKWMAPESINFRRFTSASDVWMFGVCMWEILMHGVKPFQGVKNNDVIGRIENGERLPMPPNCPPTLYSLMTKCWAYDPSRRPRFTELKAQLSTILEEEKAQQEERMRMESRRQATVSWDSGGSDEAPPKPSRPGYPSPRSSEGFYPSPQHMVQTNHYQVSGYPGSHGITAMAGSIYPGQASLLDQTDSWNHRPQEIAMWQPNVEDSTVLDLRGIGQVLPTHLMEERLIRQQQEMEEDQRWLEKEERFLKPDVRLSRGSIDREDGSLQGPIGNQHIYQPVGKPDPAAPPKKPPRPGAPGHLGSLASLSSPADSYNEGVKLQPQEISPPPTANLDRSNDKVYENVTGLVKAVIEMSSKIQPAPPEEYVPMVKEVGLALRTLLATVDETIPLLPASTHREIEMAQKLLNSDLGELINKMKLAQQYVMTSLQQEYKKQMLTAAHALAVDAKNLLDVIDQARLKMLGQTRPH
Sequence of Luciferin 4-monooxygenase (Photinus pyralis) (P08659 whole entry, looked up): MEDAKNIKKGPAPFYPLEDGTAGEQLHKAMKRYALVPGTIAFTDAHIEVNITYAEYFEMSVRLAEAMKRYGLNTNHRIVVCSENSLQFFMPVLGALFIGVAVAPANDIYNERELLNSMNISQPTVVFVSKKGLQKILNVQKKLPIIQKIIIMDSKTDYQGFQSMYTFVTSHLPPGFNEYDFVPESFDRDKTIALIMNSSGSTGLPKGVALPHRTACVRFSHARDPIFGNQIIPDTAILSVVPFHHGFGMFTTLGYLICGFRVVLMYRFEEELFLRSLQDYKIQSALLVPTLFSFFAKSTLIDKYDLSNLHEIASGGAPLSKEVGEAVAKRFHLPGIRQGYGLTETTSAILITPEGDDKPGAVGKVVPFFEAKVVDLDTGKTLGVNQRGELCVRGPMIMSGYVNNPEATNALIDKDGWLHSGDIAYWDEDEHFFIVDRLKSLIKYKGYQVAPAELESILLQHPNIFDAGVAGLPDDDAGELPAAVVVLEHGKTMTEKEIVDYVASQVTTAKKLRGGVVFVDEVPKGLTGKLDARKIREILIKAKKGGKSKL
Sequence of Streptavidin (Streptomyces avidinii) (P22629 whole entry, looked up): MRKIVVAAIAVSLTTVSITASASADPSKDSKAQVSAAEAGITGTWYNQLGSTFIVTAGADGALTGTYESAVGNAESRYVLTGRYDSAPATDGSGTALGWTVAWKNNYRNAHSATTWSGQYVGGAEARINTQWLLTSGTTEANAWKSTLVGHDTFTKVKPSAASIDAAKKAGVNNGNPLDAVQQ
Sequence of Fibroblast growth factor 2 (Homo sapiens) (P09038 whole entry, looked up): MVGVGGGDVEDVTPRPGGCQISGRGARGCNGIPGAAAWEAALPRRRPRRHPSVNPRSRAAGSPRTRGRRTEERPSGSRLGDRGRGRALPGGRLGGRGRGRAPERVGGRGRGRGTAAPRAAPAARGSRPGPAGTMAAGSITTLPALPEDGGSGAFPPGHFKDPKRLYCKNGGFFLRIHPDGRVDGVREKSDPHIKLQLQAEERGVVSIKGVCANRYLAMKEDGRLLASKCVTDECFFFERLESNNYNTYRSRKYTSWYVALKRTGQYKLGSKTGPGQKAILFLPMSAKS
Sequence of Follistatin (Homo sapiens) (P19883 whole entry, looked up): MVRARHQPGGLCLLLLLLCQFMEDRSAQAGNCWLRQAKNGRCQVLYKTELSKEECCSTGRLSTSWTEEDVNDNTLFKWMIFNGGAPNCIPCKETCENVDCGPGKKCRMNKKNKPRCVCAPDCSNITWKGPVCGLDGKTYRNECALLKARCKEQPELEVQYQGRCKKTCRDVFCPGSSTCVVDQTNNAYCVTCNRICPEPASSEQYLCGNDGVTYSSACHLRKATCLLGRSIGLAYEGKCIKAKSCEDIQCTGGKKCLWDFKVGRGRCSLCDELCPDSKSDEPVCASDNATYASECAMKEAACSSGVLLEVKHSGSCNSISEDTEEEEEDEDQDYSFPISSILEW
Sequence of Torsin-1A (Homo sapiens) (O14656 whole entry, looked up): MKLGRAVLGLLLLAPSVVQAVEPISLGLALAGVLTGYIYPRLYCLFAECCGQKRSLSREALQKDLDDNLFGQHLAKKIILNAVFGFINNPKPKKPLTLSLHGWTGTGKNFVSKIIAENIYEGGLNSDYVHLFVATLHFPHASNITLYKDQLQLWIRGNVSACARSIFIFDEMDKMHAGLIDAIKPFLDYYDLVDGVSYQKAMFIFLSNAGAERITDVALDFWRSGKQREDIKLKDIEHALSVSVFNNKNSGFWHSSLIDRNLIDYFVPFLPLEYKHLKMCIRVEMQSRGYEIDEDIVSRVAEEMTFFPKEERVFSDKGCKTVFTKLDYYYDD

Turning to `C=CCN(Cc1ccccc1)C(=O)C1N(CCOCCO)C(=O)C2C(C(=O)O)C3C=CC21O3` (stereo not given), the composite z-score is -1.85 and -0.223 in [1]; -0.804 and -0.812 in [2]; -1.29 and -0.708 in assay [3]; -1.23 and -1.34 in [4]; -3.29 and -1.2 in assay [5]; -2.01 and -1.98 in assay [6]. Further, the composite z-score is -2.56 and -2.05 with Lefty1; -0.94 and -1.25 in [8]; -0.0792 and -1.24 in [10]; -1.36 and -1.24 in [15]; -0.282 and -0.0645 in assay [16]; -2.62 and -3.49 in the assay with Torsin-1A (Homo sapiens) [17]. Further, the composite z-score was -1.89 and -3.16 with Torsin-1A (Homo sapiens) [18]; -1.64 and -2 in assay [19]. In addition, the z-score in assay [7] was 1.2 and -0.743; in [9], -0.582 (inactive) and 1.28 (inactive); in [11] it was -2.27 (inactive) and 0.247 (inactive); in assay [12] it was -0.0168 (inactive); in assay [13], -0.484 (inactive) and -0.753 (inactive); in assay [14], -0.347 (inactive) and -0.736 (inactive).

Take `COC(=O)[C@H](C)NC(=O)CCC1CC(OC(=O)NCCc2ccc(F)cc2)CC2(CCCC(COC(=O)NCCCN3CCCC3=O)O2)O1` (stereo not given in full): the composite z-score in [1] is 0.944; in assay [2], 1.17; in assay [3], 0.534; in [4], 0.872; in [5] it was 1.03; in [6] it was 1.3. For the same compound, the composite z-score came to 1.55 in the assay on Lefty1; 0.526 in assay [8]; 0.29 in assay [10]; 0.953 in [15]; 0.117 in [16]; 0.273 with Torsin-1A (Homo sapiens) [17]. Moreover, the composite z-score amounted to 0.268 with Torsin-1A (Homo sapiens) [18] and 1.07 in assay [19]. Further, the z-score in [7] was -0.498; in assay [9], 0.824 (inactive); in [11] it was -0.959 (inactive); in assay [12], 0.0154 (inactive); in [13], -0.704 (inactive); in [14] it was 0.597 (inactive).

`CCOC(=O)C[C@H]1[C@H](OC(=O)c2ccccc2-c2ccccc2)[C@@H](NC(=O)c2ccccc2)c2cc(OCCCO)ccc2N1C(=O)c1ccc2ccccc2n1`: the composite z-score in assay [1] is 0.861 and 1.4; in assay [2], 0.547 and 0.311; in [3], -0.0011 and 0.466; in assay [4], 0.0271 and 0.432; in assay [5], 0.41 and 1.12; in [6], 0.566 and 0.845. Further, the composite z-score in the assay with Lefty1 is 0.513 and 0.934; in assay [8] it was 0.692 and 0.31; in [10], 0.103 and 0.147; in [15] it was -0.0119 and 1.12; in [16], 0.216 and 0.0047; in the assay with Torsin-1A (Homo sapiens) [17] it was 0.144 and 0.158. Moreover, the composite z-score with Torsin-1A (Homo sapiens) [18] was 0.0956 and 0.344; in [19] it was 0.502 and 1.8. In addition, the z-score in assay [7] was 1.1 and 0.202; in assay [9], -0.233 (inactive) and -0.818 (inactive); in [11] it was -0.616 (inactive) and 0.662 (inactive); in [12], 0.559 (inactive) and 0.171 (inactive); in assay [13], 9.27 (active) and -0.23 (inactive); in [14], 0.158 (inactive) and -0.583 (inactive).

As to `COc1ccc(-c2ccc3c(n2)CCCN3CC(O)CN2CCCc3nc(-c4ccc(Br)cc4)ccc32)cc1` (stereo not given), the composite z-score in assay [1] was 1.33 and 1.2; in assay [2], 0.601 and 0.387; in [3], 0.665 and 0.748; in assay [4], 0.572 and 0.757; in [5], 0.922 and 0.796; in [6], 0.6 and 0.609. Moreover, the composite z-score in the assay with Lefty1 is 1.02 and 0.514; in [8], 0.557 and 0.333; in assay [10], 0.353 and 0.0813; in [15], 1.41 and 0.932; in assay [16], 0.136 and 0.204; with Torsin-1A (Homo sapiens) [17], 0.438 and 0.224. The composite z-score with Torsin-1A (Homo sapiens) [18] is 0.528 and 0.588; in assay [19] it was 1.03 and 0.76. Moreover, the z-score is 1.45 and 0.555 in [7]; -0.254 (inactive) and 0.147 (inactive) in [9]; -1.86 (inactive) and -0.196 (inactive) in [11]; 0.766 (inactive) and 0.0378 (inactive) in assay [12]; -0.434 (inactive) and -0.161 (inactive) in assay [13]; -0.152 (inactive) and -0.116 (inactive) in assay [14].

The values are drawn from PubChem BioAssay.
